# Results reported in PubChem BioAssay (NCATS).
# Values joined by “and” are separate entries in the source; they are usually repeats but may differ in a detail not shown here. Equal values may be shown once. Records with an inconclusive call do not appear. More than one record can exist for a structure, and the calls need not agree. Unmarked numbers belong to inactive results. Active and inactive are the calls of the source. Unless noted, calls follow the shape of the dose curve; as a rule, active = well fitted curve in the direction sought with a large enough effect; inconclusive = small, poorly fitted or top-dose-only effect, or another doubt; inactive = no such curve, though single readings can be large; an effect the other way counts as inactive or inconclusive.
# Legend:
# [1] = molecular target: Cellular tumor antigen p53 (Homo sapiens) (UniProt P04637); assay: Primary qHTS for small molecule compounds that upregulate eGFP-tagged delta133p53alpha (in N-terminal) cells. (AID 2060322); conditions: NCI-H358 eGFP-delta133p53alpha fluorescence, 24 h; activation: active compounds read high; also: nearly all actives have a fitted effect of over 75% in size; also: potency is read from the fitted curve at half-maximal effect;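 as to activation: series mostly up to about 56 µM; 0% = DMSO vehicle and 100% = reference activator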
# Procedure, shortened: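 NCI-H358 cells pre-induced 24 h with 10 ng/ml doxycycline to express N-terminal eGFP-delta133p53alpha, then dosed 24 h at 37C without doxycycline; fixed, Hoechst-stained, GFP intensity by laser scanning cytometry, normalized to DMSO (0%) and 57.5 uM 5-azacytidine (100%).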
# [2] = molecular target: Cellular tumor antigen p53 (Homo sapiens) (UniProt P04637); assay: Primary qHTS for small molecule compounds that upregulate eGFP-tagged delta133p53alpha (in C-terminal) cells. (AID 2060324);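 also: 0% = DMSO wells and 100% = 57.5 µM 5-azacytidine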
# Procedure, shortened: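 C-terminal eGFP-tagged delta133p53alpha NCI-H358 line; dox-induced (100 ng/ml, 24 h) then plated without dox; compounds pinned in titration, 24 h 37 °C/5% CO2; PFA fix, Hoechst nuclei; GFP by LSC.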
# [3] = molecular target: Aldehyde dehydrogenase, mitochondrial (Homo sapiens) (UniProt P05091); assay: qHTS for Inhibitors of the Aldehyde Dehydrogenase Family (ALDH2) Validation screens (AID 2061302; active = well fitted inhibition curve with a large enough effect; title and protocol of this record describe different tests;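 also: plate controls were DMSO vehicle for no effect and maximal DPI positive control response for full effect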)
# [4] = molecular target: Retinaldehyde dehydrogenase 3 (Homo sapiens) (UniProt P47895); assay: qHTS for Inhibitors of the Aldehyde Dehydrogenase Family (ALDH1A3) Validation screen (AID 2061312); also: % is scaled to controls: 0 for no effect and ±100 for the full control effect; nearly all actives have a fitted effect of over 45% in size
# Sequence of Cellular tumor antigen p53 (Homo sapiens) (P04637 whole entry, looked up): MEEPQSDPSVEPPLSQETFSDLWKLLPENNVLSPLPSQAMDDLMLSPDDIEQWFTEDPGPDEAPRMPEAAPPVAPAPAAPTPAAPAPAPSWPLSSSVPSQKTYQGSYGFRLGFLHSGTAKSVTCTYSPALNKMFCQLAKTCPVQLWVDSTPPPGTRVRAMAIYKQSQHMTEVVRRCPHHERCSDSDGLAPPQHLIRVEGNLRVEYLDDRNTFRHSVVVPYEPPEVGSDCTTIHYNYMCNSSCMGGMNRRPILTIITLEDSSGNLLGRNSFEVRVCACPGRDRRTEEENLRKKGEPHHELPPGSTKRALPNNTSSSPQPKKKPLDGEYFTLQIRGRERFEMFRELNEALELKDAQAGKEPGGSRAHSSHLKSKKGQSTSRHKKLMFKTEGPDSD
compound,measurement,setting,value
COc1ccc(C(=O)N2CCN(CC(=O)N3CCOCC3)CC2)cc1,activation,[1],3.95%
CC=CCC(C)C(O)C1C(=O)NC(CC)C(=O)N(C)CC(=O)N(C)C(CC(C)C)C(=O)NC(C(C)C)C(=O)N(C)C(CC(C)C)C(=O)NC(C)C(=O)NC(C)C(=O)N(C)C(CC(C)C)C(=O)N(C)C(CC(C)C)C(=O)N(C)C(C(C)C)C(=O)N1C (centres undefined),activation,[1],-6.27%
NC(CO)(CO)CO,activation,[1],-22%
COc1nc(N)nc2c1ncn2[C@@H]1O[C@H](CO)[C@@H](O)[C@@H]1O,activation,[1],-17.5% and 19.2%
CCOC(=O)[C@H](CCc1ccccc1)N[C@@H](C)C(=O)N1[C@@H](C(=O)O)C[C@H]2CCC[C@@H]21,activation,[1],0.313%
NC(=O)NC(=O)Cc1ccccc1,activation,[1],-10%
NC(=Nc1ccccc1)Nc1ccccc1,activation,[1],7.53%
COc1ccc2c(c1)CC[C@H]1[C@@H]2CC[C@]2(C)[C@@H](NCCCCCCN3C(=O)C=CC3=O)CC[C@H]12,activation,[1],38.4%
N[C@@H](CSSC[C@H](N)C(=O)O)C(=O)O,activation,[1],24.3%
N[C@@H](CSCCCO)C(=O)O,activation,[1],-10%
O=C(O)Cc1ccc(-c2ccccc2)cc1,activation,[1],-6.21%
C#C[C@]1(O)CC[C@H]2[C@@H]3CCC4=Cc5oncc5C[C@]4(C)[C@H]3CC[C@@]21C,activation,[1],-14.2%
CCCCOCCOC(=O)c1cccnc1,activation,[1],-10.7%
O=S(c1cc(Cl)cc(Cl)c1O)c1cc(Cl)cc(Cl)c1O,activation,[1],-0.565%
O=C(O)CCC(=O)OC[C@@H](NC(=O)C(Cl)Cl)[C@H](O)c1ccc([N+](=O)[O-])cc1,activation,[1],15.1%
Nc1nc(F)nc2c1ncn2[C@@H]1O[C@H](COP(=O)(O)O)[C@@H](O)[C@H]1O,activation,[1],-4.99%
Cc1cc(C)c2nc(-c3ccccn3)cc(C(=O)Nc3ccc(S(=O)(=O)Nc4onc(C)c4C)cc3)c2c1,activation,[1],8.11%
CNC(=O)[C@H](CC1=CN=C2C=CCC=C12)NC(=O)[C@@H](CC(=O)NO)CC(C)C,activation,[1],3.1%
COC(=O)/C=C(/C)N,activation,[1],8.47%
CCNC(=O)Nc1ccc(Oc2ncnc(N)c2C=NOC)cc1Cl,activation,[1],-10.2%
CNCc1ccccc1,activation,[1],6.21%
CC(Cc1cccc(C(F)(F)F)c1)NCCOC(=O)c1ccccc1 (centres undefined),activation,[1],17.6%
Oc1cc(O)cc(C=Cc2ccc(O)c(O)c2)c1,activation,[1],8.33%
O=C(O)[C@H](O)c1ccccc1,activation,[1],-6.21%
CC(=O)N1CCN(c2ccc(OCc3nn(C)c(C)c3-c3cccc4c(CCCOc5cc(C)c(Cl)c(C)c5)c(C(=O)O)n(Cc5cccnc5)c34)cc2)CC1,activation,[1],-5.22%
O=C(/C=C/c1ccc(O)c(O)c1)O[C@@H]1C[C@@](OC(=O)/C=C/c2ccc(O)c(O)c2)(C(=O)O)C[C@@H](O)[C@@H]1O,activation,[1],11.9%
O=C1c2c(O)cccc2Cc2cccc(O)c21,activation,[1],-24.3%
CCCCC(CC)CNC(=O)CC(C)OC(=O)CCC(=O)O (centres undefined),activation,[1],11.7%
CC(=O)[C@H]1CC[C@H]2[C@@H]3C[C@H](C)C4=CC(=O)CC[C@]4(C)[C@H]3[C@@H](O)C[C@]12C,activation,[1],-15.9%
CC(=O)Nc1cccc(O)c1,activation,[1],-4.18%
CC(CC(C#N)(c1ccccc1)C(C)C)N(C)C (centres undefined),activation,[1],-0.837%
CC(=O)Oc1cccc(C)c1,activation,[1],-28.8%
CC(=O)OC[C@H]1O[C@@H](n2ncc(=O)[nH]c2=O)[C@H](OC(C)=O)[C@@H]1OC(C)=O,activation,[1],-7.53%
CON=C(C(=O)N[C@@H]1C(=O)N2C(C(=O)O)=C(CSC(=O)c3ccco3)CS[C@H]12)c1csc(N)n1,activation,[1],4.83%
C/C(=N/NC(=O)c1ccncc1)C(=O)O,activation,[1],7.34%
CCCCC(CC)CN=C(N)NC(N)=NCCCCCCN=C(N)NC(N)=NCC(CC)CCCC (centres undefined),Potency,[1],13.8 µM (active)
CC(=O)OCC[N+](C)(C)C,activation,[1],15.3%
CC(=O)NCCCCCC(=O)O,activation,[1],0.837%
Cc1cc(CC(=O)O)c(C)n1-c1ccc(Cl)cc1,activation,[1],5.86%
CC1=C(C(=O)O)N2C(=O)[C@@H](NC(=O)[C@H](N)c3ccccc3)[C@H]2SC1,activation,[1],-27.6%
CC(C)C[C@@H]1[C@H](c2ccccc2)OC(=O)N1CCCN1CCCCCC1,activation,[1],1.67%
CC(C=CC=C(C)C=CC1=C(C)CCCC1(C)C)=CC=CC=C(C)C=CC=C(C)C=CC1=C(C)CCCC1(C)C,activation,[1],13.6%
CC1=C(C/C=C(\C)CCC[C@H](C)CCC[C@H](C)CCCC(C)C)C(=O)c2ccccc2C1=O,activation,[1],18.6%
[O-][n+]1cccc(CO)c1,activation,[1],20.1%
CCOC(=O)C(=O)CCc1ccccc1,activation,[1],10%
COc1c(C)c2c(c(O)c1CC=C(C)CCC(=O)O)C(=O)OC2,activation,[1],-14.1%
COc1cc(C)c(C=CC(C)=CC=CC(C)=CC(=O)O)c(C)c1C,activation,[1],21.4%
CC(CC1c2ccccc2CCc2ccccc21)CN(C)C (centres undefined),activation,[1],-10%
CCCC(=O)c1cc(O)c(O)cc1O,activation,[1],-37.9%
CCCCCCCCCCC[C@@H](C[C@@H]1OC(=O)[C@H]1CCCCCC)OC(=O)[C@H](CC(C)C)NC=O,activation,[1],2.82%
CCn1cc(C(=O)O)c(=O)c2cnc(N3CCCC3)nc21,activation,[1],3.95%
NC(CSCC(=O)O)C(=O)O (centres undefined),activation,[1],-5.08%
CN1CC[C@H](c2c(O)cc(O)c3c(=O)cc(-c4ccccc4Cl)oc23)[C@H](O)C1,Potency,[1],0.11 µM (active)
CC(=O)OCC(=O)[C@@]12N=C(C)O[C@H]1C[C@H]1[C@@H]3CCC4=CC(=O)C=C[C@]4(C)[C@@H]3[C@@H](O)C[C@@]12C,activation,[1],-1.97%
Cc1cccc(Nc2ccncc2S(=O)(=O)NC(=O)NC(C)C)c1,activation,[1],14.1% and -1.67%
C=C1CCC2[C@](C)(CO)C(O)CC[C@]2(C)C1CC=C1C(=O)OCC1O (some centres undefined),activation,[1],-28.9%
CC(C)N(CCCNC(=O)Nc1ccc(C(C)(C)C)cc1)C[C@H]1O[C@@H](n2cc(Br)c3c(N)ncnc32)[C@H](O)[C@H]1O,activation,[1],-20.1%
C[C@@H](O)[C@H]1C(=O)N2C(C(=O)OCOC(=O)C(C)(C)C)=C(SC3CN(C4=NCCS4)C3)[C@H](C)[C@H]12,activation,[1],-12.3%
COCCCCC(=NOCCN)c1ccc(C(F)(F)F)cc1,activation,[1],8.31%
CN=C(NC#N)Nc1ccc(C2=NNC(=O)CC2C)cc1 (centres undefined),activation,[1],6.69%
Cc1onc(-c2ccccc2)c1C(=O)Cl,activation,[1],6.21%
C=CCn1c(=O)n([C@@H]2O[C@H](CO)[C@@H](O)[C@H]2O)c2nc(N)[nH]c(=O)c21,activation,[1],-0.565%
CC(C)(O)CC[C@@H](O)[C@](C)(O)[C@H]1CC[C@@]2(O)C3=CC(=O)[C@@H]4C[C@@H](O)[C@@H](O)C[C@]4(C)[C@@H]3CC[C@]12C,activation,[1],-14.8%
O=C(OCC(O)CO)c1ccccc1Nc1ccnc2c(C(F)(F)F)cccc12 (centres undefined),activation,[1],-13.4%
O=C(CO)[C@@H](O)[C@H](O)[C@@H](O)CO,activation,[1],-15.9%
Cn1cc(C=CC(=O)c2cccc(F)c2)cc1C=CC(=O)NO,Potency,[1],38.5 µM (active)
O=C(O)CCCCC1CCSS1 (centres undefined),activation,[1],5.08%
O=C1NC(=O)C(=Cc2ccc(-c3ccc(F)cc3)o2)S1,activation,[1],-1.63%
CC(C)(C)NCC(O)COc1cccc2c1CCC(=O)N2 (centres undefined),activation,[1],28.5%
COc1ccc2cc1Oc1ccc(cc1)C[C@H]1c3cc(c(OC)cc3CCN1C)Oc1c(OC)c(OC)cc3c1[C@H](C2)N(C)CC3,activation,[1],-18.2%
CC(=O)Nc1ccc(/C=N/NC(N)=S)cc1,activation,[1],-14.2%
C[C@H]1[C@H](NC(=O)C(=NOC(C)(C)C(=O)O)c2csc(N)n2)C(=O)N1S(=O)(=O)O,activation,[1],-31.5%
CCCOC(=O)c1ccc(N)cc1,activation,[1],0%
COc1ccc2cc(C=O)ccc2c1,activation,[1],-1.69%
COc1cc(S(N)(=O)=O)cc(C(=O)O)c1OC,activation,[1],-2.82%
C[N+]1(C)[C@@H]2CC(OC(=O)[C@H](CO)c3ccccc3)C[C@H]1[C@H]1O[C@@H]12 (some centres undefined),activation,[1],14%
Cc1onc(-c2ccccc2)c1C(=O)N[C@@H]1C(=O)N2[C@@H](C(=O)O)C(C)(C)S[C@@H]12,activation,[1],-7.66%
Cc1nc(NC(=O)N2CCC[C@@H]2C(N)=O)sc1-c1csc(C(C)(C)C)n1,activation,[1],-6.14%
NC(=O)c1ncn([C@@H]2O[C@H](CO)[C@@H](O)[C@@H]2O)n1,activation,[1],-6.05%
CCOC(=O)C(C#N)=C(c1ccccc1)c1ccccc1,activation,[1],-3.35%
COc1cccc2c1C(=O)c1c(O)c3c(c(O)c1C2=O)C[C@@](O)(C(=O)CO)C[C@@H]3O[C@H]1C[C@H](N)[C@H](O[C@@H]2CCCCO2)[C@H](C)O1,Potency,[1],15.5 µM (active)
CC[N+](CC)(CC)CCOc1ccc(/C=C/c2ccccc2)cc1,activation,[1],-19.2%
CC(=O)O[C@H]1C[C@@H]2CC[C@H]3[C@H]4C[C@H]([N+]5(C)CCCCC5)[C@@H](OC(C)=O)[C@@]4(C)CC[C@@H]3[C@@]2(C)C[C@H]1N1CCCCC1,activation,[1],-4.56%
CCCCNC(=O)NS(=O)(=O)c1ccc(N)cc1,activation,[1],-14.2%
COCCOC(=O)C1=C(C)NC(C)=C(C(=O)OC(C)C)C1c1cccc([N+](=O)[O-])c1 (centres undefined),Potency,[1],6.92 µM (active)
same,activation,[1],-10.6%
same,Potency,[2],inactive
same,Potency,[3],inactive
same,Potency,[4],inactive
